± gives the standard deviation.
How the values were obtained:
[1] = tested on: MILI (PIWIL2) piRISC loaded with L1MC piRNA (26 nt); assay: pre-steady-state target cleavage rate (min^-1); guide: L1MC piRNA 5'p-UAACUAAAUACUAUGCAAGCUGUAGG; higher = faster piRNA-guided slicing of the target;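 further: 1 nM active piRISC with 0.1 nM target library at 33 °C single turnover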
In short: (§1)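 Reactions were run for 0–8 or 0–960 min at 33 °C in HEPES–potassium acetate buffer, combining 1 nM active affinity-purified piRISC with one synthetic guide, […] transcribed, DNA-blocked target RNA library and, in some cases, 500 nM GTSF1 partner protein. Sequencing of uncleaved targets followed, with normalisation to depth and to weakly complementary targets. Three trials were pooled, k3 was capped at 0.0001 min^-1, and the pre-steady-state cleavage rate was taken from a burst-and-steady-state fit.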

[2] = tested on: EfPiwi piRISC loaded with L1MC piRNA (26 nt); assay: pre-steady-state target cleavage rate (min^-1); auxiliary factor: 500 nM Ephydatia muelleri Gtsf1; guide: L1MC piRNA 5'p-UAACUAAAUACUAUGCAAGCUGUAGG; MIWI and MILI are mouse PIWI proteins and EfPiwi is from a freshwater sponge; tags in brackets are library labels; higher = faster piRNA-guided slicing of the target
In short: as §1

[3] = auxiliary factor: 500 nM mouse GTSF1
[4] = auxiliary factor: none (no GTSF1)

| Sequence | pre-steady-state target cleavage rate [1, 3] | pre-steady-state target cleavage rate [1, 4] | pre-steady-state target cleavage rate [2] |
| --- | --- | --- | --- |
| UCCUGGAACAGCUUGCAUUGUAAUUAGUUA | 0.184 ± 0.023 | 0.00389 ± 0.0028 | 0.00225 ± 0.0022 |
| UCCUGGUACAGCAUGCAUACUAUUUAGUUA | 0.139 ± 0.031 | 0.00694 ± 0.003 | 0.00483 ± 0.0019 |
| UCCUCCUGACAGCUUGCAUAGUAUUUAGUUA | 0.217 ± 0.018 | 0.00896 ± 0.0026 | 0.0255 ± 0.008 |
| UCCUGGAUGUCCUUGCAUAGUAUUUGGUUA | 0.0891 ± 0.016 | 0.00707 ± 0.0022 | 0.00366 ± 0.0027 |
| UCCUGCUACAGCUUGGAUUGUAUUUAGUUA | 0.0899 ± 0.011 | 0.00506 ± 0.0023 | 0.00362 ± 0.002 |
| UCCUGGAUGAGCUUGCAUAGUAUUUAGUUA [g2:g21:cont:t1A] | 0.244 ± 0.014 | 0.0101 ± 0.0024 | 0.0338 ± 0.0087 |
| UCCUGGAACAGCAUGGAUAGUAUUUAGUUA | 0.243 ± 0.016 | 0.00742 ± 0.0028 | 0.00527 ± 0.0017 |
| UCCUGGAUCAGCUUGCAUAGUAUUUAGUUUA | 0.358 ± 0.025 | 0.00718 ± 0.0026 | 0.0394 ± 0.011 |
| UCCUGGAACAGCUUGCAUAGUACUUAGUUA | 0.243 ± 0.018 | 0.0101 ± 0.0024 | 0.0218 ± 0.0069 |
| UCCUGCUACAGCUUGCAUAGUAUUAUAGUUA | 0.189 ± 0.021 | 0.00585 ± 0.0024 | 0.0103 ± 0.0037 |
| UCCUGCUACAGCUUGCAUAGUAAUUUAGUUA | 0.233 ± 0.023 | 0.00525 ± 0.0024 | 0.00515 ± 0.0024 |
| UCCUGGAUCAACUUGCAUAGUAUUUAGUUA | 0.265 ± 0.017 | 0.00729 ± 0.0025 | 0.0635 ± 0.018 |
| UCCUGGAUCUGCUUGGAUAGUAUUUAGUUA | 0.165 ± 0.019 | 0.0102 ± 0.0026 | 0.0089 ± 0.0032 |
| UCCUGCUAGAGCUUGCUUAGUAUUUAGUUA | 0.162 ± 0.01 | 0.00643 ± 0.002 | 0.00554 ± 0.002 |
| UCCUCCUACAGCUUGCAAAGUAAUUAGUUA | 0.116 ± 0.012 | 0.00331 ± 0.0024 | 0.00531 ± 0.0022 |
| UCCUCCUACACCUUGCAUUGUAUUUAGUUA | 0.184 ± 0.021 | 0.0078 ± 0.002 | 0.0139 ± 0.0056 |
| UCCUCCUCACAGCUUGCAUAGUAUUUAGUUA | 0.369 ± 0.021 | 0.0102 ± 0.0027 | 0.191 ± 0.046 |
| UCCUGCUACAGCUUCAUAGUAUUUAGUUA | 0.231 ± 0.019 | 0.00508 ± 0.0025 | 0.00994 ± 0.0031 |
| UCCUGCAACUGCUUGCAUAGUAUUUAGUUA | 0.322 ± 0.025 | 0.00581 ± 0.0026 | 0.0198 ± 0.0044 |
